# Columns and labels:
# AAK1 = settings: concentration: 1 μM, replicates: in singlicate; n = 1
# ABL1-nonphosphorylated = settings: concentration: 1 μM, replicates: in singlicate; n = 1
# ABL1-phosphorylated = settings: concentration: 1 μM, replicates: in singlicate; n = 1
# p38-alpha = tested on: T1, p38-alpha
# T1 construct: gene MAPK14
# p38-beta = tested on: T2, p38-beta
# T2 construct: gene MAPK11
# [1] = tested on: TYK2(JH2domain-pseudokinase)
# 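Throughout, for %Inh: KINOMEscan kinase panel screen.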
# 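Throughout, for Kd: kd values determined as follow-up on hits from a single-replicate KINOMEscan panel screen.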
smiles,measurement,setting,value
CC(C)(C)OC(=O)NC1CCCN(c2cc(-c3ccc4c(N)n[nH]c4c3)nc(N)n2)C1 (stereo not shown) [GSK2286096],Kd,TSSK3,> 10000 nM
same,%Inh,AAK1,60%
same,%Inh,ABL1-nonphosphorylated,0%
same,%Inh,ABL1-phosphorylated,0%
COc1ccc(Nc2nccc(N3CCC(NC(=O)c4cccc(NC(C)=O)c4)C3)n2)cc1 (stereo not shown) [GSK1379732],Kd,WNK4,> 10000 nM
same,%Inh,AAK1,17%
same,%Inh,ABL1-nonphosphorylated,0%
same,%Inh,ABL1-phosphorylated,0%
CS(=O)(=O)CCNCc1nc(-c2ccc3ncnc(Nc4ccc(OCc5cccc(F)c5)c(Cl)c4)c3c2)cs1.Cl [GW583340],Kd,TXK,> 10000 nM
same,Kd,ZAK,> 10000 nM
same,%Inh,AAK1,19%
same,%Inh,ABL1-nonphosphorylated,0%
same,%Inh,ABL1-phosphorylated,0%
COc1cc2c(Nc3cccc(NC(=O)c4ccccc4)c3)ncnc2cc1OCCCN1CCOCC1 [GSK223810],Kd,p38-alpha,440 nM
same,Kd,p38-beta,100 nM
same,%Inh,AAK1,45%
same,%Inh,ABL1-nonphosphorylated,41%
same,%Inh,ABL1-phosphorylated,0%
Clc1cc(Nc2ncnc3cc[nH]c23)ccc1OCc1ccccn1,%Inh,AAK1,7%
same,%Inh,ABL1-nonphosphorylated,48%
same,%Inh,ABL1-phosphorylated,0%
Nc1n[nH]c2nnc(-c3ccccc3)cc12 [SB-517389],Kd,TSSK3,> 10000 nM
same,%Inh,AAK1,16%
same,%Inh,ABL1-nonphosphorylated,11%
same,%Inh,ABL1-phosphorylated,5%
O=C(Nc1ccccc1)Nc1ccc(Oc2ccc3nccn3n2)cc1,Kd,TNNI3K,> 10000 nM
same,%Inh,AAK1,0%
same,%Inh,ABL1-nonphosphorylated,66%
same,%Inh,ABL1-phosphorylated,18%
NC(=O)c1sc(-n2cnc3ccccc32)cc1OCc1ccccc1F [GSK1024306],Kd,p38-alpha,280 nM
same,%Inh,AAK1,45%
same,%Inh,ABL1-nonphosphorylated,0%
same,%Inh,ABL1-phosphorylated,0%
COc1ccc(-c2oc3ncnc(N)c3c2-c2ccc(OC)cc2)cc1 [SB-589132],Kd,[1],1600 nM
same,%Inh,AAK1,6%
same,%Inh,ABL1-nonphosphorylated,21%
same,%Inh,ABL1-phosphorylated,10%
Oc1ccc2ncnc(Nc3ccc(OCc4ccccc4)cc3)c2c1 [GI262866],%Inh,AAK1,0%
same,%Inh,ABL1-nonphosphorylated,0%
same,%Inh,ABL1-phosphorylated,0%
C[C@H]1CC[C@@H](C(=O)Nc2ccccc2)CN1c1cc(-c2ccc3c(N)n[nH]c3c2)nc(N)n1 [GSK2283293],%Inh,AAK1,23%
same,%Inh,ABL1-nonphosphorylated,0%
same,%Inh,ABL1-phosphorylated,8%
O=C(NCCCN1CCCC1=O)c1cnc(NCc2cc(Cl)ccc2Cl)nc1NC1CCNCC1,%Inh,AAK1,0%
same,%Inh,ABL1-nonphosphorylated,0%
same,%Inh,ABL1-phosphorylated,0%
N#Cc1ccc(Oc2ccc(Nc3ncnc4cc[nH]c34)cc2Cl)cc1,%Inh,AAK1,14%
same,%Inh,ABL1-nonphosphorylated,51%
same,%Inh,ABL1-phosphorylated,6%
Cn1ccc2ncnc(Nc3ccc(Oc4cccc(Cl)c4)c(Cl)c3)c21,%Inh,AAK1,27%
same,%Inh,ABL1-nonphosphorylated,45%
same,%Inh,ABL1-phosphorylated,15%
Cc1ccc(O)cc1Nc1cc(C(F)(F)F)nc2ccc(-c3ccncc3)cc12 [GW630823],%Inh,AAK1,0%
same,%Inh,ABL1-nonphosphorylated,21%
same,%Inh,ABL1-phosphorylated,7%
CSc1ccc(NC2=C(c3ccccc3Cl)C(=O)NC2=O)cc1 [SB-342411],%Inh,AAK1,24%
same,%Inh,ABL1-nonphosphorylated,0%
same,%Inh,ABL1-phosphorylated,0%
Cc1cc(N2CCC(NS(=O)(=O)c3ccc(F)cc3)CC2)nc(Nc2cccc(C#N)c2)n1.O=C(O)C(F)(F)F [GSK1653537],%Inh,AAK1,9%
same,%Inh,ABL1-nonphosphorylated,0%
same,%Inh,ABL1-phosphorylated,0%
Clc1cccc(-c2nc(Nc3ccncc3)c3ccccc3n2)c1 [GW873004],%Inh,AAK1,0%
same,%Inh,ABL1-nonphosphorylated,51%
same,%Inh,ABL1-phosphorylated,14%
Fc1ccc(-c2ncn(CCCNCc3ccccc3)c2-c2ccncc2)cc1,%Inh,AAK1,16%
same,%Inh,ABL1-nonphosphorylated,25%
same,%Inh,ABL1-phosphorylated,15%
Fc1cccc(COc2ccc(Nc3ncnc4nn5ccccc5c34)cc2Cl)c1 [GW689066],%Inh,AAK1,0%
same,%Inh,ABL1-nonphosphorylated,0%
same,%Inh,ABL1-phosphorylated,0%
Cc1ccc(C)c(NC(=O)NCCNc2ccnc(Nc3ccc(F)cc3)n2)c1 [GSK1379878],%Inh,AAK1,63%
same,%Inh,ABL1-nonphosphorylated,0%
same,%Inh,ABL1-phosphorylated,0%
Cl.c1ccc(Cn2ncc3cc(Nc4ncnc5ccccc45)ccc32)cc1 [GW273749],%Inh,AAK1,30%
same,%Inh,ABL1-nonphosphorylated,38%
same,%Inh,ABL1-phosphorylated,17%
CC(C)(C)c1ccc(-n2cnc3c(N)ncnc32)cc1 [SKF-97263],%Inh,AAK1,1%
same,%Inh,ABL1-nonphosphorylated,0%
same,%Inh,ABL1-phosphorylated,0%
Cl.c1ccc(Cn2ccc3cc(Nc4ncnc5ccccc45)ccc32)cc1 [GW275568],%Inh,AAK1,17%
same,%Inh,ABL1-nonphosphorylated,0%
same,%Inh,ABL1-phosphorylated,30%
CCn1c(-c2ccncc2)nc2cnccc21 [SB-735216],%Inh,AAK1,0%
same,%Inh,ABL1-nonphosphorylated,26%
same,%Inh,ABL1-phosphorylated,0%
O=C(Nc1n[nH]c2nc(-c3ccco3)c(Br)cc12)c1ccc(CN2CCCC2)cc1.O=C(O)[C@H](O)[C@@H](O)C(=O)O [SB-742352],%Inh,AAK1,0%
same,%Inh,ABL1-nonphosphorylated,63%
same,%Inh,ABL1-phosphorylated,36%
O=C(Nc1ccccc1F)NC1CCN(c2ccnc(Nc3ccc(F)cc3)n2)C1 (stereo not shown) [GSK1379722],%Inh,AAK1,0%
same,%Inh,ABL1-nonphosphorylated,0%
same,%Inh,ABL1-phosphorylated,0%
COC(=O)c1cccc(NC(=O)NCCNc2ccnc(Nc3ccc(F)cc3)n2)c1 [GSK1379883],%Inh,AAK1,3%
same,%Inh,ABL1-nonphosphorylated,0%
same,%Inh,ABL1-phosphorylated,0%
Cl.O=S(=O)(c1cccc(F)c1)c1ccc(Nc2ncnc3cc(Br)sc23)cc1Cl [GSK306886],%Inh,AAK1,16%
same,%Inh,ABL1-nonphosphorylated,0%
same,%Inh,ABL1-phosphorylated,0%
Nc1nccc2scc(-c3ccc4c(c3)CCN4C(=O)Cc3cc(F)ccc3F)c12 [GSK2587663],%Inh,AAK1,0%
same,%Inh,ABL1-nonphosphorylated,0%
same,%Inh,ABL1-phosphorylated,0%
CCc1nc(-c2cccc(C)c2)c(-c2ccnc(NC(=O)c3ccccc3)c2)s1,%Inh,AAK1,2%
same,%Inh,ABL1-nonphosphorylated,24%
same,%Inh,ABL1-phosphorylated,0%
Nc1nc(-c2ccc3c(N)n[nH]c3c2)cc(N2CCCCC2)n1 [GSK2228768],%Inh,AAK1,53%
same,%Inh,ABL1-nonphosphorylated,0%
same,%Inh,ABL1-phosphorylated,0%

# Source: article PMC5540273 (PLoS ONE, 2017)
